# GLA inh pH 4.5 – qHTS Assay for Inhibitors of Human alpha-Galactosidase at pH 4.5. purified enzyme, 4-MU-alpha-Gal fluorescence, pH 4.5. activity change, negative = inhibition, % at 105 µM. 230,000 tested, under 10 active. AID 1467, 2008
# Target sequence (P06280 whole entry, looked up): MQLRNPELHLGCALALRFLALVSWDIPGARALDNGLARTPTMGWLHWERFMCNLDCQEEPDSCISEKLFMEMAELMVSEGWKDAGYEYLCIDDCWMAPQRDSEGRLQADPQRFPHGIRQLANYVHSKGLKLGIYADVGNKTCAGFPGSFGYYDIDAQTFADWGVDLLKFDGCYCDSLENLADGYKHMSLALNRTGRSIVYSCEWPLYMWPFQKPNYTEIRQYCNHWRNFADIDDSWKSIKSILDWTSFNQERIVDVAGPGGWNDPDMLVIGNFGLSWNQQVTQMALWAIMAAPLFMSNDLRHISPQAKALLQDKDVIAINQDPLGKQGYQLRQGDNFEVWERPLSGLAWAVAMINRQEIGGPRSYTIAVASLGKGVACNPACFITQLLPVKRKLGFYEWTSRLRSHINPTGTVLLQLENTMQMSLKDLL
# ALDH1A1 block – qHTS Assay for Inhibitors of Aldehyde Dehydrogenase 1 (ALDH1A1); Aldehyde dehydrogenase 1A1 (Homo sapiens), P00352; Purified ALDH1A1, NADH fluorescence, propionaldehyde substrate; Potency, µM (highest dose often 75.3 µM), usual class: inhibitors; hit rate 7.3% among 220,000; AID 1030, 2008; active = well fitted inhibition curve with a large enough effect, not every such curve was filed as active; inconclusive = small, poorly fitted or top-dose-only effect, or another doubt; inactive = no such curve, though single readings can be large or run the other way
# PNC assembly inh – High Content Assay for Compounds that inhibit the Assembly of the Perinucleolar Compartment; PC3M PTB-GFP, PNC prevalence imaging, 16 h; hits give low values; activity change (PNC), negative = inhibition, % at 10 µM; hit rate 3.1% among 140,000; AID 2417, 2010;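 active = readout at or below -70, meaning at least 70% loss of cells showing the perinucleolar compartment, a nuclear body marking cancer cells; inconclusive = readout between -30 and a set limit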
#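 Read-out is percentage of cells bearing a perinucleolar compartment, from automated 20x imaging of fixed, Hoechst-stained PC3M PTB-GFP cells. Cells were seeded 4 h, then exposed 16 h to compound (23 nl of library stock) in duplicate plates.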
# HPGD block – qHTS Assay for Inhibitors of HPGD (15-Hydroxyprostaglandin Dehydrogenase); 15-hydroxyprostaglandin dehydrogenase [NAD(+)] (Homo sapiens), P15428; purified HPGD, NADH fluorescence kinetic, PGE2 substrate; Potency, µM, most hits filed as inhibitors; hit rate 4.3% among 150,000; AID 894, 2007; active = well fitted inhibition curve with a large enough effect, not every such curve was filed as active; inconclusive = small, poorly fitted or top-dose-only effect, or another doubt; inactive = no such curve, though single readings can be large or run the other way
# Target sequence (P15428 whole entry, looked up): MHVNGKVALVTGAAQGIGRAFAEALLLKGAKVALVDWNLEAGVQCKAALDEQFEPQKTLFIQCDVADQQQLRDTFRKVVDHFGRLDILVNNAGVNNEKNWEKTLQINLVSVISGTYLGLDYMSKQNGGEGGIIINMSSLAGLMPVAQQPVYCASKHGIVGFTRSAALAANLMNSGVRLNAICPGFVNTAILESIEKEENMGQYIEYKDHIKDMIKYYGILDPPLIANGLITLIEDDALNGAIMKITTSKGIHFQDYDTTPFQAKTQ
#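 NADH formation kinetics: reaction with 30 uM PGE2 and 1 mM NAD+ (final), 20 nM enzyme, Tris-HCl pH 8 with Tween 20, after 15 min compound preincubation at room temperature. Fluorescence change, last versus first of five reads.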
# aGal spleen mod – qHTS Assay for Inhibitors and Activators of Human alpha-Galactosidase From Spleen Homogenate; Alpha-galactosidase A (Homo sapiens), P06280; human spleen homogenate, 4MU-alpha-Gal fluorescence, 40 min; Potency, µM (top dose mostly 80 µM), hits mostly inhibitors; hit rate 0.008% among 240,000; AID 2107, 2009
#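 Spleen homogenate 1 ug + cpd (titration) + 4-MU-alpha-D-galactopyranoside 1 mM; 37C 40 min; 50 mM citrate/phosphate pH 5.0, 0.01% Tween-20; stop pH 10; fluorescence 365/440; AC50 via Hill.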
# ALOX12 inhib – qHTS Assay for Inhibitors of 12-hLO (12-human lipoxygenase). Polyunsaturated fatty acid lipoxygenase ALOX12 (Homo sapiens), P18054. purified 12-hLO, xylenol orange hydroperoxide absorbance. Potency, µM (series often up to 57.1 µM), most hits filed as inhibitors. hit rate 0.12% among 150,000. AID 1452, 2008; also: nearly all actives have a fitted effect of over 55% in size
#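 Xylenol orange chromogenic assay: hydroperoxide from 12hLO oxidises Fe(II), giving red-shifted Fe(III)-XO absorbance. Conditions: 150 nM enzyme, 40 uM arachidonic acid, 25 mM Hepes pH 7.0, 0.01% Triton X-100, 30 min, room temperature.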
# Hits are given with their value; i = inactive; ? = inconclusive; nt = no result shown; [ ] = dose if it differs, or a comment. Sampled rows, rich in hits. Any-hit rate of the full collection: about 10%. Unless noted, calls follow the shape of the dose curve; as a rule, active = well fitted curve in the direction sought with a large enough effect; inconclusive = small, poorly fitted or top-dose-only effect, or another doubt; inactive = no such curve, though single readings can be large; an effect the other way counts as inactive or inconclusive.
SMILES,GLA inh pH 4.5,ALDH1A1 block,PNC assembly inh,HPGD block,aGal spleen mod,ALOX12 inhib
O=C(c1ccc(F)cc1)N1CCN=C1c1ccccc1,i,i,-96,i,i,i
CCOC(=O)c1nc(Nc2ccc(N3CCC(C)CC3)cc2)c2ccccc2n1,i,i,nt,nt,i,nt
CC(Sc1nc(-c2ccccc2)cc(C(F)(F)F)n1)C(=O)Nc1sc2c(c1C(N)=O)CCC2 (stereo not given),i,?,i,31.6µM,i,i
CC(NC(=O)CC(O)(C(F)(F)F)C(F)(F)F)c1ccccc1 (stereo not given),i,i,-88,i,i,i
O=S(=O)(c1ccc(Cl)nc1)N1CCN(Cc2ccc3c(c2)OCO3)CC1,i,14.1µM,i,i,i,i
Cc1cc(N2CCC(C(=O)N3CCN(c4cccc(C)c4C)CC3)CC2)n2ncnc2n1,i,3.98µM,i,i,i,i
CO[C@@H]1COC(=O)CCC[C@@H](C)[C@H](OC)COC(=O)[C@H](Cc2ccccc2)NC(=O)C/C=C\[C@H]1C,nt,0.016µM,nt,nt,i[17.5 µM],nt
COC(=O)c1ccccc1S(=O)(=O)N1CCc2nc(-c3ccc(OC)cc3C)c3c(c2C1)CO[C@@H](c1ccccc1)C3,i,4µM,nt,i,i[17.5 µM],i[11.4 µM]
COc1ccc(CCNC(=S)Nc2ccccc2C)cc1,i,i,i,i,i,i
O=C(CCl)N(c1ccccc1)c1c[nH]c2ccccc12,i,?,i,nt,i,i
COC(=O)[C@@]1(Cc2ccc(F)cc2)[C@H]2c3cc(C(=O)N4CCCC4)n(Cc4c(CO)[nH]cc(C)c4=O)c3C[C@H]2CN1C(=O)c1ccccc1,i,i,nt,i,i,i
CCc1nn(CCCC(=O)N2CCc3ccccc3C2)c(=O)c2cc3occc3n12,i,?,i,31.6µM,i,i
CCN(CC)C(=S)SCC(=O)Nc1nc(-c2ccccc2)c(-c2ccccc2)o1,i,12.6µM,i,i,i,i
Nc1nnc(CCS(=O)(=O)c2cc(Cl)ccc2Cl)s1,i,25.1µM,?,i,i,i
CCc1c(O)nc(SCC(=O)Nc2ccccc2)n(-c2ccccc2)c1=O,i,i,i,nt,i,i
NC(=O)c1nsc(C(=O)N(CCc2ccccc2)C(C(=O)NC2CCCC2)c2ccco2)c1N (stereo not given),i,?,i,i,i,i
CCOC(=O)C1=C(N)OC2=C(C(=O)CC(C)(C)C2)C1c1ccc(CC)s1 (stereo not given),i,i,nt,nt,i,nt
O=C(NC(=S)NCCOCc1ccc(Cl)cc1)c1cccnc1,i,i,i,i,i,i
CC(C)(C)N(NC(=O)OCc1ccccc1)C(=O)c1ccccc1,i,i,-80.4,i,i,i
COc1cc(NS(C)(=O)=O)c(OC)cc1NC(=O)c1ccccc1,i,25.1µM,?,i,i,i
CC(C)C[C@H](NC(=O)C1(c2ccccc2)CCN(C(=O)[C@H]2CSCN2C(=O)OC(C)(C)C)CC1)C(=O)O,i,i,-114,i,i,i
CCN(CC)c1ccc(NS(=O)(=O)c2ccc3c(c2)oc(=O)n3C)c(C)c1,i,?,i,13µM,i,i
Cc1ccc(-c2nnc3sc(C4COc5ccccc5O4)nn23)cc1 (stereo not given),i,?,i,i,i,i
CC1CCc2nc3ccc(S(=O)(=O)N4CCC(C(=O)NC5CCCC5)CC4)cc3c(C(=O)O)c2C1 (stereo not given),i,40µM,i,i,i,i
CC(C)CN(CC(C)C)C1=N/C(=C\c2ccco2)C(=O)N1c1ccccc1,i,13µM,i,?,i,i
SMILES,GLA inh pH 4.5,ALDH1A1 block,PNC assembly inh,HPGD block,aGal spleen mod,ALOX12 inhib
O=C(C(c1ccccc1)c1ccccc1)N1CCN(Cc2ccc(Br)cc2)CC1,i,i,i,i,i,i
CC(=O)OCC1=C[C@H]2[C@@H]3C(C)(C)[C@]3(OC(C)=O)C[C@@H](C)[C@]2(O)[C@@H]2C=C(C)C(=O)[C@@]2(O)C1,nt,nt,nt,nt,i,nt
Cn1c(=O)c2c(nc(NCc3ccc4c(c3)OCO4)n2Cc2ccccc2F)n(C)c1=O,i,13µM,i,i,i,i
CS(=O)(=O)N(Cc1ccccc1)c1ccc(C(=O)NCc2ccccc2)cc1,i,i,?,i,i,i
CC(Cc1ccccc1)NC(=O)CSc1nc2nc3c(cc2c(=O)n1-c1ccccc1)COC(C)(C)C3 (stereo not given),i,1.6µM,i,i,i,i
Cc1cc2cc(C(c3nnnn3Cc3ccco3)N3CCc4ccccc43)c(=O)[nH]c2cc1C (stereo not given),i,7.9µM,i,nt,i,?
Cc1ccc(NC2=C/C(=N/S(=O)(=O)c3cccs3)c3ccccc3C2=O)cc1C,i,i,i,i,i,i
O=C(Nc1ccc(NC(=O)C23CC4CC(CC(C4)C2)C3)cn1)c1ccco1,i,?,i,i,i,i
O=C(CSc1nc(O)cc(=O)[nH]1)C1CC1,i,?,-123.3,17.8µM,i,i
O=C(Cc1ccccc1I)Nc1ccccc1,i,i,nt,i,i,i
Cc1c(C(=O)OCC(=O)c2ccc3c(c2)OCCO3)oc2ccccc12,i,i,i,i,i,i
Cc1ccc(C(=O)NC(=S)Nc2cccc(NC(=O)c3ccccc3)c2)cc1[N+](=O)[O-],i,16µM,-93,i,i,?
O=C(Nc1ccc2c(c1)OCO2)c1cc(-c2ccncc2)nc2ccccc12,i,i,nt,nt,i,nt
C=CCn1c(C)c(C(C)=O)c(SC)nc1=S,i,i,-84,i,i,i
CCn1c(CNc2cccc(Cl)c2)nnc1SCC(=O)OC1CCCCC1,i,?,i,28µM,i,i
COC(=O)NC(c1cccc(F)c1)[C@]1(C(C)=O)CCCC1=O (stereo not given in full),nt,i[13.5 µM],nt,nt,i[17.5 µM],nt
COC(=O)C1=C(O)/C(=C\c2ccc(CNS(=O)(=O)c3ccccc3)o2)N=C1C,i,31.6µM,i,i,i,i
CC1=C(C(=O)Nc2ccccc2)C(c2sccc2C)n2nnnc2N1 (stereo not given),i,0.355µM,i,i,i,i
Cc1ccc(C)c(NS(=O)(=O)c2ccc3c(c2)Cc2cc(S(=O)(=O)Nc4cc(C)ccc4C)ccc2-3)c1,i,i,i,i,i,i
COc1cc2c(cc1OC)CN(C(=O)c1ccc(Br)o1)CC2,i,nt,nt,nt,i,nt
COc1ccccc1C(=O)N/N=C(\C)c1ccc(NC(=O)C2CC2)cc1,i,i,?,i,i,i
COCCCNC(=O)CNC(=S)N(Cc1ccccc1F)C1CCCCC1,i,14µM,i,i,i,i
CCCCc1nc2c(c3c1C[C@H](C)OC3)CN(C(=O)C1CCCCC1)CC2,i,i[13.5 µM],nt,i,i[17.5 µM],i[11.4 µM]
CCCCn1c(NCc2ccncc2)nc2ccccc21,i,i,nt,nt,i,nt
S=C(Nc1cccc(Cl)c1)Nc1cccc2cnccc12,i,3.2µM,i,?,i,i
C=CCOC(=O)C1=C(C)Nc2nnnn2C1c1ccc(OC)cc1OC (stereo not given),i,?,i,i,i,i
Oc1[nH]c2c(Cl)cc(Cl)cc2c1N=NC(=S)NCC1CCCO1 (stereo not given),i,0.45µM,i,i,i,i
